ADAM17 inh: inhibitors of human ADAM17 | inhibition, % at 6.95 µM | recombinant ADAM17, EDANS/DABCYL FRET peptide cleavage | AID 720648 | 0.83% of 370,000 active;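 active = inhibition above the mean of compounds lying between control limits plus 3 SD, set per campaign, cut at about 8.5% in these data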;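 also: 0% = DMSO-only wells as the low control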
FAS-TE inh: blocks the thioesterase domain of human fatty acid synthase; recombinant FAS-TE, OMFH fluorogenic substrate, fluorescence endpoint; inhibition, % at 15 µM; P49327; 0.67% of 360,000 active;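 active = compounds whose normalised, plate-corrected inhibition of enzyme fluorescence in the single-dose primary screen is 50% or more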;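 also: 0% = DMSO with enzyme and 100% = substrate without enzyme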
KLK7 zymogen act: activates the human kallikrein-7 zymogen; P49862; purified proKLK7, EDANS-DABCYL substrate fluorescence; 100% is mature enzyme control, 0% vehicle; activation, % at 7 µM; 0.9% of 370,000 active; AID 652039;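 active = activation above the mean of all tested compounds plus 3 SD, computed per campaign excluding outliers beyond control limits, cut at about 13% in these data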
Target sequence (P49862 whole entry, looked up): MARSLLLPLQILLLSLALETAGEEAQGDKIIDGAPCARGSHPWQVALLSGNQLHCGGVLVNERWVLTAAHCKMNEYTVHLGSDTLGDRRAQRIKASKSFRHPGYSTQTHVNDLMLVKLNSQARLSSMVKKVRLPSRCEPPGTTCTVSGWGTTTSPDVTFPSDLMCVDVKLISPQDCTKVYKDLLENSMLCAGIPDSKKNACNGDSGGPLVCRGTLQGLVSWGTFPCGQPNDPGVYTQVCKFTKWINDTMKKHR
ADAM10 inh: inhibitors of human ADAM10; inhibition, % at 7 µM; recombinant ADAM10, EDANS/DABCYL FRET peptide cleavage, 3 h; 0.62% of 370,000 active;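 active = inhibition above a per-campaign cutoff equal to the mean of compounds falling between control-based bounds plus 3 SD, cut at about 20% in these data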;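 also: 0% = DMSO wells while the 100% control is not disclosed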
GRIN3A LBD mod: NR3A (human) ligand-binding domain modulation | NR3A LBD differential scanning fluorimetry, Tm shift; 0% = protein alone, 100% = glycine-bound protein | Tm shift relative to glycine control, % at 25 µM | 2.5% of 340,000 active | AID 1259313;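 active = melting temperature shift of at least 10% of the positive control shift, at one fixed dose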
FAS-TE inh conf: confirmation of human fatty acid synthase thioesterase inhibitors; shares compounds with FAS-TE inh; recombinant FAS-TE, OMFH fluorogenic substrate, fluorescence; inhibition, % at 15 µM; 45% of 2,300 active; AID 624325;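 active = compounds inhibiting the enzyme by at least 50% at 15 µM in any one of the replicates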;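 also: 0% = enzyme with DMSO only and 100% = wells lacking enzyme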
Starred values were filed as active, the others as inactive; . = no result given; ! = a repeat was not active. This is a sample that favours compounds with a hit; in the whole collection about 4.6% have one here.

SMILES	ADAM17 inh	FAS-TE inh	KLK7 zymogen act	ADAM10 inh	GRIN3A LBD mod	FAS-TE inh conf
O=C(Cc1ccccc1)Nc1nnc(-c2cccnc2)s1	-1	.	0	1	.	.
COc1ccc([N+](=O)[O-])cc1NC(=O)C(C)OC(=O)CC1CCCC1 (stereo unspecified)	-2	79*	0	-18	0	61*
O=C(Nc1ccc2c(c1)OCCO2)C(c1cc2ccccc2o1)N1CCN(c2ccc(C(F)(F)F)cn2)CC1 (stereo unspecified)	1	55*	-2	-3	.	18
CCCCCCCCN1C(=O)[C@@H](CC(=O)NCCc2ccccc2OC)C[C@@]2(C(=O)OC)C1=C[C@H](C(C)(C)C)O[C@@H]2C	-2	.	-1	-5	.	.
Cc1cc(C(=O)N/N=C/c2c(CO)cnc(C)c2O)c2ccccc2n1	-21	-4	-3	-62	1	.
Cc1ccc(C)c(SCC(=O)Nc2cccc(S(=O)(=O)NC3=NCCCCC3)c2)c1	-3	-5	0	-7	-2	.
CCCCCC(=O)OCc1ccc(C2=CC(=O)CC(C)(C)C2=O)cc1	-2	64*	1	-2	.	56*
C=CCN1[C@H](C#N)[C@@H](c2ccc(Br)cc2)[C@H]1CO	0	.	1	-1	.	.
Cc1ccc(NC2(c3nnnn3-c3c(C)cccc3C)CCCCC2)cc1	6	54*	0	4	5	30
COc1ccc2cc(C(=O)C3CCCN(Cc4cnc(N5CCOCC5)s4)C3)ccc2c1 (stereo unspecified)	-45	11	3	-119	0	.
Cc1cc2oc(=O)cc(CN3CCOCC3)c2cc1C(C)C	-3	6	-1	-10	-2	.
O=C(N[C@H](C(=O)N1CCC[C@H]1C(=O)NCc1ccccc1)c1ccccc1)c1ccc(Cl)cc1Cl	-4	.	1	-1	.	.
COC(=O)C1CN(Cc2ccccc2)CCS(=O)(=O)N1Cc1ccc(C)cc1 (stereo unspecified)	-3	.	0	-5	.	.
O=C(Cc1ccccc1)NCC(=O)OCC(=O)c1cccc([N+](=O)[O-])c1	7	-5	0	12	3	.
O=C(Nc1cccc(S(=O)(=O)N2CCCCC2)c1)c1ccc(S(=O)(=O)C(F)F)cc1	-1	59*	0	4	-3	39
CC(=O)Nc1nc(COc2ccccc2)cs1	3	-6	0	8	0	.
O=[N+]([O-])c1ccc(S(=O)(=O)N/N=C/c2ccc3c(c2)OCO3)cc1	-3	72*	0	-5	-4	74*
O=C1OCCN1C(=O)[C@H]1[C@H](c2ccc(Cl)cc2)C(c2cccc(Cl)c2)=NN1c1ccccc1	.	94*	.	.	17*	7
O=S(=O)(c1ccc(-c2csc(-c3cccnc3)n2)cc1)N1CCOCC1	-1	79*	1	-11	-6	82*
COc1ccc(-c2nn(-c3ccccc3)cc2/C=C/C(=O)O)cc1[N+](=O)[O-]	-6	53*	-1	-8	0	62*
COC(=O)c1cc2c(c3c4cc(OC)ccc4n(S(=O)(=O)c4ccc(OC)cc4)c13)C(=O)N(Cc1ccc(N(C)C)cc1)C2	-2	.	-1	-1	.	.
COc1ccc(N2CCN(C(=O)CSc3ccc([N+](=O)[O-])cc3)CC2)cc1	-2	60*	0	-1	-1	33*
O=C(NC(=S)Nc1cccc(C(F)(F)F)c1)c1ccc2nonc2c1	3	51*	0	8	9	20
N/C(=N\OC(=O)CCCc1ccccc1)c1cccc([N+](=O)[O-])c1	1	50*	0	9	2	63*
